Results from PubChem BioAssay AID1159580 (chemical genetic matrix, 2015).
Values joined by “and” are separate entries in the source; they are usually repeats but may differ in a detail not shown here. Identical values can stand only once. Hit rate of the full screen: of about 5,500 compounds, about 2,000 (36%) were called active. Another 18% or so got no clear call; they are omitted. Rule as the data show it: active = normalized growth mostly below about 0.91 (no sharp cut-off); inconclusive = no clear call, values can overlap the other calls; inactive = mostly above about 0.92. The list shows a part of the results.

Experiment: chemical genetic growth profiling, strain panel (AID 1159580);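 also: tested at 20 µM; growth read once vehicle control cultures reached saturation at 30 °C; 1 = growth at the plate median or of vehicle wells; lower values mean less growth of the strain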
Conditions: S. cerevisiae deletion strains, growth OD

Measured: normalized growth

CC(=O)NS(=O)(=O)c1ccc(N)cc1
inactive: locus YAL021C, strain ccr4, hits give low values 1 | locus YAL026C, strain drs2, hits give low values 1.01 | locus YAL030W, strain snc1, hits give low values 1.01 | locus YBL061C, strain skt5, hits give low values 0.999 | locus YBR009C, strain hhf1, hits give low values 1.01 | locus YBR021W, strain FUR4, hits give low values 0.987 | locus YBR023C, strain chs3, hits give low values 1.01 | locus YBR171W, strain sec66, hits give low values 1.02 | locus YBR229C, strain ROT2, hits give low values 0.986 | locus YBR231C, strain swc5, hits give low values 1.03 | locus YBR279W, strain paf1, hits give low values 1.01 | locus YCL011C, strain gbp2, hits give low values 1.02 | locus YCL016C, strain dcc1, hits give low values 1.01 | locus YCL029C, strain bik1, hits give low values 0.973 | locus YCL061C, strain MRC1, hits give low values 1.02 | locus YCL069W, strain vba3, hits give low values 1 | locus YCR088W, strain abp1, hits give low values 1.01 | locus YDL005C, strain med2, hits give low values 1.01 | locus YDL035C, strain GPR1, hits give low values 1 | locus YDL040C, strain nat1, hits give low values 0.995 | locus YDL074C, strain BRE1, hits give low values 1.02 | locus YDL101C, strain DUN1, hits give low values 0.987 | locus YDL134C, strain PPH21, hits give low values 0.99 | locus YDL185W, strain tfp1, hits give low values 0.98 | locus YDL192W, strain arf1, hits give low values 0.971 | locus YDR001C, strain nth1, hits give low values 1.01 | locus YDR069C, strain doa4, hits give low values 1.03 | locus YDR101C, strain arx1, hits give low values 0.971 | locus YDR137W, strain rgp1, hits give low values 0.997 | locus YDR150W, strain NUM1, hits give low values 0.994 | locus YDR159W, strain sac3, hits give low values 1.03 | locus YDR162C, strain NBP2, hits give low values 0.999 | locus YDR195W, strain ref2 0.998 | locus YDR297W, strain sur2, hits give low values 1 | locus YDR318W, strain mcm21, hits give low values 0.987 | locus YDR334W, strain swr1, hits give low values 0.999 | locus YDR335W, strain msn5, hits give low values 0.993 | locus YDR388W, hits give low values 0.977 | locus YDR392W, strain spt3, hits give low values 1.01 | locus YDR502C, strain sam2, hits give low values 0.99 | locus YEL003W, strain gim4, hits give low values 1.01 | locus YEL037C, strain rad23, hits give low values 1.01 | locus YEL061C, strain CIN8 (second series), hits give low values 1.02 | locus YEL061C, strain CIN8, hits give low values 0.993 | locus YER015W, strain faa2, hits give low values 1.01 | locus YER016W, strain bim1, hits give low values 1.02 | locus YER110C, hits give low values 0.975 | locus YER111C, strain swi4, hits give low values 1 | locus YER155C, strain BEM2 (second series), hits give low values 1.05 | locus YER155C, strain BEM2, hits give low values 0.986 | locus YER167W, strain BCK2, hits give low values 0.989 | locus YFR010W, strain ubp6, hits give low values 1.02 | locus YGL078C, strain dbp3, hits give low values 0.974 | locus YGL086W, strain mad1, hits give low values 1 | locus YGL167C, strain pmr1, hits give low values 0.999 | locus YGL173C, strain kem1, hits give low values 1.01 | locus YGL227W, strain vid30, hits give low values 1.01 | locus YGL240W, strain doc1, hits give low values 0.999 | locus YGL248W, strain PDE1, hits give low values 0.994 | locus YGL253W, strain hxk2, hits give low values 1.02 | locus YGR078C, strain PAC10, hits give low values 0.998 | locus YGR135W, strain pre9, hits give low values 0.976 | locus YGR252W, strain gcn5, hits give low values 1.05 | locus YHR013C, strain ard1, hits give low values 1.01 | locus YHR027C, strain rpn1, hits give low values 1.02 | locus YHR030C, strain SLT2, hits give low values 0.992 and 0.987 | locus YHR079C, strain IRE1 (second series), hits give low values 0.978 | locus YHR079C, strain IRE1, hits give low values 0.982 | locus YHR094C, strain hxt1, hits give low values 0.993 | locus YHR129C, strain ARP1, hits give low values 0.997 | locus YHR142W, strain chs7, hits give low values 1.01 | locus YHR200W, strain rpn10, hits give low values 0.984 | locus YIL066C, strain RNR3, hits give low values 0.993 | locus YIL073C, strain SPO22, hits give low values 0.934 | locus YIL125W, strain kgd1, hits give low values 0.986 | locus YIR030C, strain dcg1, hits give low values 0.981 | locus YJL092W, strain hpr5, hits give low values 1.02 | locus YJL095W, strain BCK1 (second series), hits give low values 1.01 | locus YJL095W, strain BCK1, hits give low values 1 and 0.978 | locus YJL115W, strain asf1, hits give low values 1.04 | locus YJL129C, strain trk1, hits give low values 1.01 | locus YJL134W, strain LCB3, hits give low values 0.992 | locus YJL154C, strain vps35, hits give low values 1.01 | locus YJL164C, strain tpk1, hits give low values 1 | locus YJL166W, strain qcr8, hits give low values 1 | locus YJL168C, strain set2, hits give low values 0.986 | locus YJL187C, strain SWE1 (second series), hits give low values 0.983 | locus YJL187C, strain SWE1, hits give low values 1.01 | locus YJR043C, strain POL32, hits give low values 0.997
